Measured values: PubChem BioAssay
The source made the active and inactive calls. Unless noted, no rule for the calls is given here.

Key:
[1] = antimalarial activity against Dd2 strain (AID 2302;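 active = growth inhibition above 50% at the single 2 µM test dose, taken to imply half-maximal potency below 2 µM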;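 also: 0% = DMSO untreated growth and 100% = chloroquine plus artemisinin killed control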); details: P. falciparum Dd2 in RBCs, LDH growth readout, 72 h; at 2 µM; hits give high values
[2] = human hepatoma cell viability loss – ATP luminescence, cytotoxicity control for P. falciparum antimalarial project, primary screen (AID 2303;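 active = inhibition above 50%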;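 also: 0% = DMSO wells and 100% = digitonin-killed cells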); details: HepG2 viability, 24-48 h, at 10 µM, hits give high values
[3] = target: L-lactate dehydrogenase (Plasmodium falciparum (isolate CDC / Honduras)) (UniProt Q27743); assay: PfLDH activity inhibition – cell lysate, 3D7 strain, counter-screen for P. falciparum growth inhibition project (AID 2304);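 also: 0% = vehicle and 100% = reference inhibitor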; details: P. falciparum 3D7 crude extract, LDH APAD/NBT absorbance; at 2 µM; hits give high values
Chain of L-lactate dehydrogenase (Plasmodium falciparum (isolate CDC / Honduras)) (Q27743 whole entry, looked up): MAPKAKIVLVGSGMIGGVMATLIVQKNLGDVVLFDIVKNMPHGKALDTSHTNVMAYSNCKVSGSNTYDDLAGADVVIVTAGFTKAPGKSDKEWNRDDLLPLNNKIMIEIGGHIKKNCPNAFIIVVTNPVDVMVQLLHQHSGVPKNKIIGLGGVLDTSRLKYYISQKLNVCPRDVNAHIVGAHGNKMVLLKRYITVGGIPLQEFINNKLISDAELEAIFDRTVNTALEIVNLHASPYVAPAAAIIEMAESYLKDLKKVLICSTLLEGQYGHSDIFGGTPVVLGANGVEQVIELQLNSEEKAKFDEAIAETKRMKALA

[4] = inhibition of 3D7 malaria parasite growth – strain 3D7 (AID 2306);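 also: 0% = DMSO wells and 100% = chloroquine plus artemisinin control wells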; details: P. falciparum 3D7 erythrocytic growth, LDH absorbance, 72 h; at 2 µM; hits give high values
[5] = compounds altering circadian rhythm period length – cell-based, LOPAC library, luminescence reporter (AID 2774); details: circadian reporter cells, at 7 µM, actives lie on both sides;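 also: values are relative to mean of DMSO wells on each plate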

Compound: Oc1cccc(-c2nc(-c3ccccc3)c(-c3ccc4oc5ccc(-c6[nH]c(-c7cccc(O)c7)nc6-c6ccccc6)cc5c4c3)[nH]2)c1
- growth inhibition [1]: 35% (inactive)
- inhibition [2]: 30% (inactive)
- inhibition [3]: 4% (inactive)
- growth inhibition [4]: 91% (active)

Compound: NCCNC(=O)Cc1ccc(NC(=O)Cc2ccc(Nc3ncnc4c3ncn4[C@@H]3O[C@H](CO)[C@H](O)C3O)cc2)cc1 (some centres not stated)
- period change [5]: -0.095 h (inactive)

Compound: O=C(NC=Nc1cc([N+](=O)[O-])c(-c2cccnc2)n1-c1ccc(O)cc1)c1ccccc1
- growth inhibition [1]: 62% (active)
- inhibition [2]: 17% (inactive)
- inhibition [3]: 6% (inactive)
- growth inhibition [4]: 102% (active)

Compound: Oc1ccc2ccccc2c1C=NNc1nc(Nc2ccccc2)nc(Nc2ccccc2)n1
- growth inhibition [1]: 73% (active)
- inhibition [2]: 55% (active)
- inhibition [3]: -2% (inactive)
- growth inhibition [4]: 99% (active)

Compound: Nc1cc(C=Cc2ccc(O)cc2)nc2ccccc12
- growth inhibition [1]: 14% (inactive)
- inhibition [2]: 15% (inactive)
- inhibition [3]: 3% (inactive)
- growth inhibition [4]: 100% (active)

Compound: CCCCCC(C)C(C)c1cc(O)c2c(c1)OC(C)(C)CC2=Cc1ccncc1 (configuration not stated)
- growth inhibition [1]: 78% (active)
- inhibition [2]: -8% (inactive)
- inhibition [3]: 2% (inactive)
- growth inhibition [4]: 100% (active)

Compound: c1cc2nc(CCCCc3nc4ccc(C5=N[C@H]6CCCC[C@H]6N5)cc4[nH]3)[nH]c2cc1C1=N[C@H]2CCCC[C@H]2N1
- growth inhibition [1]: 88% (active)
- inhibition [2]: 5% (inactive)
- inhibition [3]: 6% (inactive)
- growth inhibition [4]: 90% (active)

Compound: Cc1[nH]c2ccccc2c1C=NNc1nc(Nc2ccccc2)nc(Nc2ccccc2)n1
- growth inhibition [1]: 23% (inactive)
- inhibition [2]: 3% (inactive)
- inhibition [3]: 6% (inactive)
- growth inhibition [4]: 87% (active)

Compound: CN1C2CCC1CC(NC(=O)c1nn(C)c3ccccc13)C2 (configuration not stated)
- period change [5]: 0.265 h (inactive)

Compound: COc1ccc(Nc2nc(NN=Cc3ccc(O)cc3)nc(Nc3ccc([N+](=O)[O-])cc3)n2)cc1
- growth inhibition [1]: 16% (inactive)
- inhibition [2]: -1% (inactive)
- inhibition [3]: 0% (inactive)
- growth inhibition [4]: 93% (active)

Compound: Cc1ccc(-c2cncc(-c3cc(NC4CCN(Cc5ccccc5)CC4)nc(-c4ccccc4)n3)c2)cc1
- growth inhibition [1]: 66% (active)
- inhibition [2]: -2% (inactive)
- inhibition [3]: -4% (inactive)
- growth inhibition [4]: 100% (active)

Compound: CN(C)C(=S)NN=Cc1cccc(O)c1O
- growth inhibition [1]: 55% (active)
- inhibition [2]: 11% (inactive)
- inhibition [3]: -2% (inactive)
- growth inhibition [4]: 91% (active)

Compound: Oc1ccc(-c2nc(-c3ccc4oc5ccc(-c6[nH]c(-c7ccc(O)cc7)nc6-c6ccccc6)cc5c4c3)c(-c3ccccc3)[nH]2)cc1
- growth inhibition [1]: 71% (active)
- inhibition [2]: -2% (inactive)
- inhibition [3]: 3% (inactive)
- growth inhibition [4]: 84% (active)

Compound: CC(C)CN(C)c1nc(N)c(C(=O)N=C(N)N)nc1Cl
- period change [5]: 0 h (inactive)

Compound: CCCC[C@@H](C(=O)NCc1ccccc1C(F)(F)F)N1C(=O)CCC1C(=O)Nc1ccc([N+](=O)[O-])cc1 (some centres not stated)
- growth inhibition [1]: 2% (inactive)
- inhibition [2]: 7% (inactive)
- inhibition [3]: 0% (inactive)
- growth inhibition [4]: 94% (active)

Compound: ON=C1CCc2cc(-c3cc(-c4ccc(OC5CCNCC5)cc4)oc3-c3ccncc3)ccc21
- growth inhibition [1]: 99% (active)
- inhibition [2]: 34% (inactive)
- inhibition [3]: 3% (inactive)
- growth inhibition [4]: 101% (active)

Compound: Oc1ccc(C=NNC(=S)Nc2cccc3ccccc23)c(O)c1
- growth inhibition [1]: 72% (active)
- inhibition [2]: 8% (inactive)
- inhibition [3]: -4% (inactive)
- growth inhibition [4]: 89% (active)

Compound: O=C(NN=Cc1nc2ccccc2[nH]1)c1cccc([N+](=O)[O-])c1
- growth inhibition [1]: 82% (active)
- inhibition [2]: -3% (inactive)
- inhibition [3]: 2% (inactive)
- growth inhibition [4]: 99% (active)

Compound: Cc1cc(C)c2c(c1)C(=NO)CCN2
- growth inhibition [1]: 2% (inactive)
- inhibition [2]: 2% (inactive)
- inhibition [3]: 7% (inactive)
- growth inhibition [4]: 94% (active)

Compound: O=[N+]([O-])c1ccc(Nc2nc(NN=Cc3cc(Cl)cc(Cl)c3O)nc(Nc3ccccc3)n2)cc1
- growth inhibition [1]: 72% (active)
- inhibition [2]: 29% (inactive)
- inhibition [3]: -6% (inactive)
- growth inhibition [4]: 100% (active)

Compound: ON=C1CCc2cc(-c3nc(-c4cccc(OCCNCc5ccc(F)cc5)c4)[nH]c3-c3ccncc3)ccc21
- growth inhibition [1]: 69% (active)
- inhibition [2]: 76% (active)
- inhibition [3]: -3% (inactive)
- growth inhibition [4]: 89% (active)

Compound: Cc1c(C)c2c(c(C)c1O)CCC(C)(CN1CCN(c3cc(N4CCCC4)nc(N4CCCC4)n3)CC1)O2 (configuration not stated)
- period change [5]: 0.14 h (inactive)

Compound: O=[N+]([O-])c1ccc(-c2nc3ccc(C4=N[C@H]5CCCC[C@H]5N4)cc3[nH]2)cc1
- growth inhibition [1]: 30% (inactive)
- inhibition [2]: -1% (inactive)
- inhibition [3]: 3% (inactive)
- growth inhibition [4]: 100% (active)

Compound: Oc1c(C=Nn2cnnc2)sc2ccccc12
- growth inhibition [1]: 68% (active)
- inhibition [2]: -4% (inactive)
- inhibition [3]: 0% (inactive)
- growth inhibition [4]: 93% (active)

Compound: COc1ccc(Nc2nc(NN=Cc3cc(Br)c(O)cc3O)nc(Nc3ccc([N+](=O)[O-])cc3)n2)cc1
- growth inhibition [1]: 23% (inactive)
- inhibition [2]: 30% (inactive)
- inhibition [3]: 4% (inactive)
- growth inhibition [4]: 97% (active)

Compound: CN(Cc1cnc2nc(N)nc(N)c2n1)c1ccc(C(=O)N[C@H](CCC(=O)O)C(=O)O)cc1
- growth inhibition [1]: 44% (inactive)
- inhibition [2]: 65% (active)
- inhibition [3]: -4% (inactive)
- growth inhibition [4]: 92% (active)
- period change [5]: 0.095 h (inactive)

Compound: CC[C@@H]([C@@H](CC(C)C)C(=O)N[C@@H](CCCCNC(=O)OCc1ccccc1)C(=O)Nc1ccccn1)N(O)C=O
- growth inhibition [1]: 99% (active)
- inhibition [2]: -7% (inactive)
- inhibition [3]: -8% (inactive)
- growth inhibition [4]: 98% (active)

Compound: CCN1CCN(c2cc(C)c3cc(NC(=O)c4ccc(C(C)(C)C)cc4)ccc3n2)CC1
- inhibition [2]: 34% (inactive)
- inhibition [3]: -3% (inactive)
- growth inhibition [4]: 85% (active)

Compound: CCC[C@@H](C(=O)NCCc1cccc(OC)c1)N1C(=O)c2c(ccc(OC)c2OC)C1C(=O)Nc1c(C)cccc1C (some centres not stated)
- growth inhibition [1]: 32% (inactive)
- inhibition [2]: 6% (inactive)
- inhibition [3]: 3% (inactive)
- growth inhibition [4]: 94% (active)

Compound: CCC[C@@H]([C@@H](CC(C)C)C(=O)N[C@@H](CCCCNC(=O)OCc1ccccc1)C(=O)Nc1ncccn1)N(O)C=O
- growth inhibition [1]: 98% (active)
- inhibition [2]: 3% (inactive)
- inhibition [3]: 4% (inactive)
- growth inhibition [4]: 100% (active)

Compound: COc1ccc2nc(C)cc(NN=Cc3cc(C)ccc3O)c2c1
- growth inhibition [1]: 100% (active)
- inhibition [2]: 78% (active)
- inhibition [3]: -2% (inactive)
- growth inhibition [4]: 100% (active)

Compound: O=C(O)[C@@H]1C[C@@H](C(=O)O)N1
- period change [5]: -0.1 h (inactive)

Compound: CCCCN1CCC(n2c(=O)[nH]c3ccccc32)CC1
- period change [5]: -0.16 h (inactive)

Compound: CCCCCCCCCCCCCCCC(=O)NCC(COP(=O)([O-])OCC[N+](C)(C)C)OCC (configuration not stated)
- period change [5]: -0.285 h (inactive)

Compound: O=C(O)/C=C/C(O)c1ccc(Cl)cc1 (configuration not stated)
- period change [5]: 0.15 h (inactive)

Compound: CCCCCCCCCCCCCCCCCCNC(=O)OCC(COP(=O)([O-])OCC[n+]1ccsc1)OC (configuration not stated)
- period change [5]: -0.05 h (inactive)
